KB-3-1 cytotox – kills parental KB-3-1 adenocarcinoma cells; KB-3-1 viability, CellTiter-Glo ATP luminescence, 72 h; Potency, µM (titrated, usually from 46.1 µM), most hits filed as cytotoxic; 400,000 tested, 1.4% active; also: % is scaled to controls: 0 for no effect and ±100 for the full control effect; nearly all actives have a fitted effect of over 60% in size
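Cytotoxicity in the drug-sensitive parental line KB-3-1 was scored as loss of CellTiter-Glo luminescence following 72 h incubation with compound. Values come from curve fitting of normalized concentration-response data.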
VP16 counter – counter-screen for ROR gamma inhibitors: Gal4-VP16 reporter. Drosophila S2 Gal4-VP16 UAS-luciferase, luminescence, 20 h. Potency, µM (top dose mostly 53.6 µM), without a hit: top-dose activity, negative = inhibition, usual class: inhibitors. 310,000 tested, 3.5% active. AID 2546;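 also: Gal4-VP16 expression switched on by copper sulfate through the metallothionein promoter; % is scaled to controls: 0 for no effect and ±100 for the full control effect; nearly all actives have a fitted effect of over 50% in size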
RORg inh – ROR gamma (mouse) transcription inhibition; P51450; Drosophila S2 Gal4-RORgamma UAS-luciferase reporter, 20 h; Potency, µM (doses to about 53.6 µM), without a hit: top-dose activity change, negative = inhibition, usual class: inhibitors; 310,000 tested, 5.4% active; also: % is scaled to controls: 0 for no effect and ±100 for the full control effect; nearly all actives have a fitted effect of over 60% in size
Target sequence (P51450 whole entry, looked up, the tested form may be a part): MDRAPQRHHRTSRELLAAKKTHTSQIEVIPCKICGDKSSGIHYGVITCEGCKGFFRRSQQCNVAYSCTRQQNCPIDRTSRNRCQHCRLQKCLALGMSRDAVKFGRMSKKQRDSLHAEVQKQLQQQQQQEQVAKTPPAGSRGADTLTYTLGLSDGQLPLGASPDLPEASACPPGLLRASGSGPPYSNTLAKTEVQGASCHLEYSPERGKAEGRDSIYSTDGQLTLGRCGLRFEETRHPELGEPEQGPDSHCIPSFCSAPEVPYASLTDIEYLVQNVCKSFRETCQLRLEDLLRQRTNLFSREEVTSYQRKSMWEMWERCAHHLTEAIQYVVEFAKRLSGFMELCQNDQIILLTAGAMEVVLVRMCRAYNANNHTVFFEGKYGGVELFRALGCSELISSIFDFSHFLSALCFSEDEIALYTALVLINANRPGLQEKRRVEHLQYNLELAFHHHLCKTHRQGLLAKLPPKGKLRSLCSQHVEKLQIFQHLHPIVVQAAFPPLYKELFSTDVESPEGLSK
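Compounds are pin-transferred onto Drosophila Schneider cells expressing a copper-inducible Gal4–ROR gamma transactivation domain fusion. After 1 hr, copper sulfate is added to 700 uM final; luciferase is read 20 hr later.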
SW480 rereplic – inducers of DNA re-replication in SW480 colon cancer cells; SW480 DNA re-replication, Hoechst DNA content imaging, 48 h; Potency, µM (titrated, usually from 46.1 µM), inactives show top-dose re-replication activation, most hits filed as activators; 340,000 tested, 1.8% active; also: % of control where 0% means no effect; nearly all actives have a fitted effect of over 55% in size
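250 cells/well; 23 nL cpd via pin tool; 48 hr, 37 C, 5% CO2; Hoechst 40 min; imager read of total nuclear intensity, ex 405/em 500-530 nm.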
MCF10A rerep – inducers of DNA re-replication in MCF 10A breast cells; MCF 10A DNA re-replication, Hoechst nuclear intensity, 48 h; Potency, µM (doses to about 46.1 µM), without a hit: at the top dose activity, positive = re-replication, most hits filed as activators; 350,000 tested, 2.9% active; also: % of control where 0% means no effect; nearly all actives have a fitted effect of over 50% in size
KB-V1 MDR tox – kills drug-selected multidrug resistant KB-V1 cells | KB-V1 MDR cells viability, CellTiter-Glo, 72 h | AID 1347076 | Potency, µM (titrated, usually from 46.1 µM), usual class: cytotoxic | 400,000 tested, 3.4% active; also: % is scaled to controls: 0 for no effect and ±100 for the full control effect; nearly all actives have a fitted effect of over 60% in size
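Drug-selected KB-V1 cells, grown in DMEM lacking phenol red with 10% FBS, receive compound titrations; after three days at 37 degrees C, surviving cell ATP is quantified by CellTiter-Glo luminescence and responses normalized and curve-fitted.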
Starred values were filed as active, the others as inactive; i = inactive; ? = inconclusive; . = no result given; ! = not confirmed by another sample; [ ] = remark or other dose. In the library only some 10% were active in any assay of this set; here they are far more common. Calls follow the shape of the dose curve; as a rule, active = well fitted curve in the direction sought with a large enough effect; inconclusive = small, poorly fitted or top-dose-only effect, or another doubt; inactive = no such curve, though single readings can be large; an effect the other way counts as inactive or inconclusive. Potency is read from the fitted curve at half-maximal effect.

SMILES | KB-3-1 cytotox | VP16 counter | RORg inh | SW480 rereplic | MCF10A rerep | KB-V1 MDR tox
Cc1ccc(NC(=S)N/N=C/c2c(Cl)cccc2Cl)c(C)c1 | 0.581µM* | 0.891µM* | 0.794µM* | 1.3µM* | 1.46µM* | 1.16µM*
Cc1ccc(C(=O)N2CCN(Cc3ccc4c(c3)OCO4)CC2)cc1S(=O)(=O)N1CCOCC1 | i | -2.2% | 33.6% | -6.8% | 18.1% | 16.4µM*
CCCCCCSc1ccc([C@H]2N[C@@](Cc3ccccc3)(C(=O)OC)[C@H]3C(=O)N(CC)C(=O)[C@@H]23)cc1 | ? | . | . | -5.4% | -14.5% | ?
O=C(COc1ccccc1)Nc1nc(-c2cccs2)cs1 | i | 4.7% | -3.4%[10 µM] | 2.1% | 8.4% | i
O=C(Nc1cc(C(F)(F)F)ccc1-n1cncn1)c1ccc([N+](=O)[O-])o1 | 20.6µM* | . | . | 9.2µM* | ? | ?
COc1ccc(S(=O)(=O)N2c3ccccc3OCC2C)cc1 (stereo unspecified) | 1.16µM* | -4.5% | ? | 2.59µM* | 1.3µM* | ?
CCCCOc1ccc(S(=O)(=O)Nc2ccc(NC(C)=O)cc2)cc1 | ? | ? | ? | -3.4% | 18.7% | 20.6µM*
C/C(=N\Nc1nc2ccccc2[nH]1)c1cc2ccccc2o1 | ? | 3.55µM* | 4.47µM* | -1.0% | ? | ?
Cc1cccc(S(=O)(=O)N2CCn3cccc3C2C)c1 (stereo unspecified) | i | . | . | 2.3% | 7.7% | i
CCNC(=S)NCc1ccc(F)cc1 | i | -5.3% | -23.1% | -3.0% | -3.7% | i
CC1(C(=O)Nc2ccc3c(c2)OCCO3)CN(S(C)(=O)=O)CC(=O)N1CCc1ccccc1F (stereo unspecified) | i | . | . | . | . | i
COc1cc(/C=C/C2=NNC(=O)CC2)cc(OC)c1OC | 0.517µM* | 9.2% | -26.7% | 1.6% | 3.8% | ?
O=C(Nc1nccs1)c1ccc(COc2c(F)c(F)cc(F)c2F)cc1 | ? | -12.5% | 11.2µM* | ? | 2.7% | i
CC1=Nc2cccc3cccc(c23)N1 | i | -19.5% | 12.6µM* | 12.3% | 7.8% | i
Nc1c(Cl)ncnc1N1CCCC1 | i | 1.6% | -3.2% | -1.4% | -0.9% | i
Cc1cc(N2CCN(S(=O)(=O)c3ccc(Cl)cc3)CC2)c2ccccc2n1 | ? | ? | -42.6% | -8.2% | -6.4% | 18.4µM*
O=C(Nc1ccc([N+](=O)[O-])cc1Cl)c1cc(Cl)ccc1O | 1.16µM* | 1.26µM* | 1.26µM* | 3.16µM*! | ? | 1.03µM*
Cc1ccsc1-c1n[nH]c(=S)n1CC(C)C | i | 6.31µM* | 2.82µM* | -3.5% | 4.9% | i
N#C/C(=C\c1cccn1-c1ccccc1)C(=O)NC1CCCCC1 | 5.8µM* | -23.7% | 44.3% | ? | 0.5% | 4.61µM*
Cc1cccc(Nc2nc(N3CCCCC3)nc(N3CCCCC3)n2)c1 | i | -9.1% | 33.2% | 8.9% | 29.9% | i
COc1ccc(CCNC(=O)C/C(C)=N/NC(=O)COc2ccc(C)cc2Br)cc1OC | i | -0.4% | -12.4% | -7.1% | -2.7% | i
CC1=C(CC(=O)c2ccc(Cl)cc2)C(=O)c2ccccc2C1=O | ? | 0.0% | -25.5% | 4.11µM* | 4.11µM* | 16.4µM*
CC(C)CNC(=O)c1ccccc1N(Cc1ccccc1)S(C)(=O)=O | i | -0.3% | -18.7% | 11.6µM* | 1.5% | i
CCCOC(=O)CSc1nnc(-c2ccccc2)o1 | i | . | . | . | . | i
Cc1ccsc1/C=C(\C(=O)c1ccc(OC(C)C)cc1)c1nc2ccccc2o1 | i | -8.7% | ? | 8.2µM* | 17.9% | ?
